Laboratory results: PubChem BioAssay AID1159580 (chemical genetic matrix, 2015)
Among all 5,500 compounds or so, about 2,000 (36%) were called active. About 18% were inconclusive and are not listed. Rule as the data show it: active = normalized growth mostly below about 0.91 (no sharp cut-off); inconclusive = no clear call, values can overlap the other calls; inactive = mostly above about 0.92. This is one part of the list.

Test: chemical genetic growth profiling, strain panel (AID 1159580);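 also: tested at 20 µM; growth read once vehicle control cultures reached saturation at 30 °C; 1 = growth at the plate median or of vehicle wells; lower values mean less growth of the strain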
Settings: S. cerevisiae deletion strains, growth OD
[1] = locus YAR019C, strain CDC15, active compounds read low
[2] = locus YBL105C, strain PKC1, active compounds read low
[3] = locus YBR135W, strain CKS1, active compounds read low
[4] = locus YBR136W, strain MEC1, active compounds read low
[5] = locus YBR160W, strain CDC28, active compounds read low
[6] = locus YDL017W, strain CDC7, active compounds read low
[7] = locus YDL028C, strain MPS1, active compounds read low
[8] = locus YDL101C, strain DUN1, active compounds read low
[9] = locus YDL108W, strain KIN28, active compounds read low
[10] = locus YDL132W, strain cdc53, active compounds read low
[11] = locus YDL214C, strain PRR2, active compounds read low
[12] = locus YDR052C, strain DBF4, active compounds read low
[13] = locus YDR054C, strain cdc34, active compounds read low
[14] = locus YDR226W, strain ADK1, active compounds read low
[15] = locus YDR477W, strain SNF1, active compounds read low
[16] = locus YER123W, strain YCK3, active compounds read low
[17] = locus YER133W, strain GLC7, active compounds read low
[18] = locus YFL009W, strain cdc4, active compounds read low
[19] = locus YFL029C, strain CAK1, active compounds read low
[20] = locus YFR003C, strain YPI1, active compounds read low
[21] = locus YFR019W, strain FAB1, active compounds read low
[22] = locus YFR028C, strain CDC14, active compounds read low
[23] = locus YGR040W, strain KSS1, active compounds read low
[24] = locus YGR052W, strain FMP48, active compounds read low
[25] = locus YGR092W, strain DBF2, active compounds read low
[26] = locus YHR030C, strain SLT2, active compounds read low
[27] = locus YHR079C, strain IRE1, active compounds read low
[28] = locus YHR082C, strain KSP1, active compounds read low
[29] = locus YHR205W, strain SCH9, active compounds read low
[30] = locus YIL147C, strain SLN1, active compounds read low
[31] = locus YJL095W, strain BCK1, active compounds read low
[32] = locus YJL128C, strain PBS2, active compounds read low
[33] = locus YJL157C, strain FAR1, active compounds read low
[34] = locus YJR016C, strain ILV3, active compounds read low
[35] = locus YJR066W, strain TOR1 (second series), active compounds read low
[36] = locus YJR066W, strain TOR1, active compounds read low
[37] = locus YKL048C, strain ELM1, active compounds read low
[38] = locus YKL067W, strain YNK1, active compounds read low
[39] = locus YKL101W, strain HSL1, active compounds read low
[40] = locus YKL193C, strain SDS22, active compounds read low
[41] = locus YKL203C, strain TOR2, active compounds read low
[42] = locus YLR113W, strain HOG1, active compounds read low
[43] = locus YLR133W, strain CKI1, active compounds read low
[44] = locus YLR403W, strain SFP1, active compounds read low
[45] = locus YML070W, strain DAK1, active compounds read low
[46] = locus YMR001C, strain CDC5, active compounds read low
[47] = locus YMR205C, strain PFK2 (second series), active compounds read low
[48] = locus YMR277W, strain FCP1, active compounds read low
[49] = locus YNL006W, strain LST8, active compounds read low
[50] = locus YNL020C, strain ARK1, active compounds read low
[51] = locus YNL161W, strain CBK1, active compounds read low
[52] = locus YNL183C, strain NPR1, active compounds read low
[53] = locus YNL207W, strain RIO2, active compounds read low
[54] = locus YNL222W, strain SSU72, active compounds read low
[55] = locus YNL307C, strain MCK1 (second series), active compounds read low
[56] = locus YOL078W, strain AVO1, active compounds read low
[57] = locus YOL136C, strain PFK27, active compounds read low
[58] = locus YOR061W, strain CKA2, active compounds read low
[59] = locus YOR119C, strain RIO1, active compounds read low
[60] = locus YOR231W, strain MKK1, active compounds read low
[61] = locus YOR329C, strain SCD5, active compounds read low
[62] = locus YPL031C, strain PHO85, active compounds read low
[63] = locus YPL153C, strain RAD53, active compounds read low
[64] = locus YPL204W, strain HRR25, active compounds read low
[65] = locus YPL209C, strain IPL1, active compounds read low
[66] = locus YPL256C, strain CLN2, active compounds read low
[67] = locus YPR025C, strain CCL1, active compounds read low
[68] = locus YPR106W, strain ISR1, active compounds read low
[69] = locus YPR111W, strain DBF20, active compounds read low
[70] = strain NNK1, active compounds read low
[71] = strain TSCII, active compounds read low

Measured: normalized growth

Nc1nc(Cl)nc2c1ncn2[C@@H]1O[C@H](COP(=O)(O)OP(=O)(O)OP(=O)(O)O)[C@H](O)C1O (stereo partly specified)
inactive: locus YAL013W, strain DEP1, active compounds read low 0.999 | locus YAL040C, strain CLN3, active compounds read low 0.995 | locus YCL061C, strain MRC1 (second series), active compounds read low 1 | locus YDR363W, strain ESC2, active compounds read low 1.01 | locus YER002W, strain NOP16, active compounds read low 0.99 | locus YGR078C, strain PAC10, active compounds read low 1.01 | locus YJR075W, strain HOC1, active compounds read low 1 | locus YMR307W, strain GAS1, active compounds read low 0.997 | locus YNL128W, strain TEP1, active compounds read low 1.01 | locus YNL175C, strain NOP13, active compounds read low 0.995 | locus YNL197C, strain WHI3, active compounds read low 1.02 | locus YNL224C, strain SQS1, active compounds read low 0.987 | locus YOR083W, strain WHI5 (second series), active compounds read low 1.01

CCCc1c(C(=O)NNc2cccc(Cl)c2)cnn1-c1ccccc1
inactive: [1] 0.984 | [2] 0.974 | [3] 0.987 | [4] 0.982 | [5] 0.976 | [6] 0.974 | [7] 0.995 | [8] 0.978 | [9] 0.988 | [10] 0.993 | [11] 0.944 | [12] 0.983 | [13] 0.986 | [14] 0.98 | [15] 0.954 | [16] 0.917 | [17] 0.957 | [18] 0.986 | [19] 0.98 | [20] 0.987 | [21] 0.937 | [22] 0.981 | [23] 0.925 | [24] 1 | [25] 0.957 | [26] 0.963 | [27] 0.963 | [28] 1 | [29] 0.933 | [30] 0.992 | [31] 0.968 | [32] 0.917 | [33] 0.937 | [34] 0.986 | [35] 0.911 | [36] 1.02 | [37] 0.968 | [38] 0.947 | [39] 0.924 | [40] 0.988 | [41] 0.987 | [42] 0.864 | [43] 0.936 | [44] 0.917 | [45] 0.927 | [46] 0.979 | [47] 0.948 | [48] 0.987 | [49] 0.996 | [50] 0.927 | [51] 0.983 | [52] 0.98 | [53] 0.983 | [54] 0.976 | [55] 0.935 | [56] 0.985 | [57] 0.897 | [58] 0.963 | [59] 1.01 | [60] 0.898 | [61] 0.981 | [62] 0.963 | [63] 0.94 | [64] 0.924 | [65] 0.973 | [66] 0.892 | [67] 0.982 | [68] 0.959 | [69] 0.965 | [70] 0.971 | [71] 0.988

CCCc1c(C(=O)NC2Cc3ccccc3C2)cnn1-c1ccccc1
inactive: [1] 0.986 | [2] 0.99 | [3] 0.996 | [4] 0.99 | [5] 0.99 | [6] 0.999 | [7] 0.993 | [8] 0.993 | [9] 0.997 | [10] 0.99 | [11] 0.976 | [12] 0.998 | [13] 0.983 | [14] 0.991 | [15] 0.964 | [16] 0.979 | [17] 0.965 | [18] 0.986 | [19] 0.988 | [20] 0.995 | [21] 0.974 | [22] 0.986 | [23] 0.96 | [24] 1.05 | [25] 1.01 | [26] 0.97 | [27] 1 | [28] 1.04 | [29] 0.991 | [30] 0.994 | [31] 0.991 | [32] 0.979 | [33] 0.969 | [34] 0.98 | [35] 0.93 | [36] 0.986 | [37] 0.982 | [38] 0.991 | [39] 0.972 | [40] 0.988 | [41] 1.01 | [42] 0.951 | [43] 0.968 | [44] 0.956 | [45] 0.97 | [46] 0.987 | [47] 0.987 | [48] 0.989 | [49] 0.995 | [50] 0.984 | [51] 0.991 | [52] 0.998 | [53] 0.987 | [54] 0.992 | [55] 0.998 | [56] 0.985 | [57] 0.96 | [58] 0.977 | [59] 1.01 | [60] 0.934 | [61] 0.992 | [62] 0.98 | [63] 0.956 | [64] 0.963 | [65] 0.994 | [66] 0.921 | [67] 0.998 | [68] 0.98 | [69] 0.981 | [70] 0.986 | [71] 0.997

CCCc1c(C(=O)Sc2ccccn2)cnn1-c1ccc(Cl)cc1
active: [42] 0.804 | [66] 0.755
inactive: [1] 0.957 | [2] 0.962 | [3] 0.957 | [4] 0.964 | [5] 0.944 | [6] 0.963 | [7] 0.966 | [8] 0.964 | [9] 0.955 | [10] 0.95 | [11] 0.861 | [12] 0.962 | [13] 0.948 | [14] 0.959 | [15] 0.876 | [16] 0.847 | [17] 0.878 | [18] 0.957 | [19] 0.948 | [20] 0.955 | [21] 0.908 | [22] 0.955 | [23] 0.845 | [24] 0.919 | [25] 0.879 | [26] 0.933 | [27] 0.931 | [28] 0.907 | [29] 0.93 | [30] 0.967 | [31] 0.951 | [32] 0.932 | [33] 0.849 | [34] 0.955 | [35] 0.822 | [36] 0.87 | [37] 0.911 | [38] 0.885 | [39] 0.912 | [40] 0.961 | [41] 0.942 | [43] 0.912 | [44] 0.861 | [45] 0.869 | [46] 0.953 | [47] 0.932 | [48] 0.964 | [49] 0.98 | [50] 0.911 | [51] 0.955 | [52] 0.881 | [53] 0.955 | [54] 0.957 | [55] 0.912 | [56] 0.957 | [57] 0.878 | [58] 0.898 | [59] 0.947 | [60] 0.897 | [61] 0.957 | [62] 0.903 | [63] 0.899 | [64] 0.895 | [65] 0.952 | [67] 0.954 | [68] 0.95 | [69] 0.937 | [70] 0.961 | [71] 0.955
